This is a sample that favours compounds with a hit; in the whole collection about 3% have one here.
TRb-SRC2 inh: TRbeta-SRC2 interaction inhibition | AID 1469 | TRbeta-SRC2 peptide binding, fluorescence polarization; receptor liganded with 1 µM T3 | hit rate 0.065% among 280,000 | Potency, µM (highest dose often 106 µM), inactives show top-dose activity change, negative = inhibition, actives largely listed as inhibitors | P10828;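 also: plate controls were bound peptide for no effect and peptide without receptor for full effect; nearly all actives have a fitted effect of over 50% in size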
Target sequence (P10828 whole entry, looked up): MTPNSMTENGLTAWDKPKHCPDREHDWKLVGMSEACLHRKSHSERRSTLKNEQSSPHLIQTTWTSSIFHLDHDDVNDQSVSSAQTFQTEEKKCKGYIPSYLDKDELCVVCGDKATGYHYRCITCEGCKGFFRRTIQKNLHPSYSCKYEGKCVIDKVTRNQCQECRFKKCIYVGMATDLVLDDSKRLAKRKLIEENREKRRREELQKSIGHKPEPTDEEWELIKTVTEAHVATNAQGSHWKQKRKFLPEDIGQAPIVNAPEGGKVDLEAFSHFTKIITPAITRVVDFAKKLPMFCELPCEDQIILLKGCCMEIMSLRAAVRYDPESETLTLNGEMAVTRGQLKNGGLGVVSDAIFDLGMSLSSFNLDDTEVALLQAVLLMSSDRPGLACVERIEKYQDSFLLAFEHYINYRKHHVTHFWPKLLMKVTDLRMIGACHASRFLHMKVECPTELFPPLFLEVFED
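Fluorescence polarization of 20 nM Texas Red SRC2 peptide with 0.6 uM human TRb ligand-binding domain, in Tris buffer with 1uM T3 and 5% DMSO. Incubated 5 hr ambient; normalized to unbound and bound controls.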
Tau ThT inhib: tau fibrillization inhibition (ThT binding) | recombinant tau K18 P301L, heparin-induced fibrillization, ThT fluorescence | P10636 | Potency, µM (top dose mostly 57.4 µM), for inactives: at the top dose activity, negative = inhibition, hits mostly inhibitors | hit rate 2.1% among 270,000; also: nearly all actives have a fitted effect of over 55% in size
Target sequence (P10636 561-689 P618L limits assumed): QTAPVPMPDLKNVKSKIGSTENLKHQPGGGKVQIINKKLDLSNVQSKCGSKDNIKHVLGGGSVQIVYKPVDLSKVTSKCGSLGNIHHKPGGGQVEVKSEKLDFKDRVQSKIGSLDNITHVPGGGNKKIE
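Using a mix of unlabeled (15 uM) and Alexa 594-labeled (0.24 uM) tau K18 P301L, heparin-triggered fibrillization over 6 hr at 37 C was scored by ThT fluorescence.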
Tau FP inhib: tau fibrillization inhibition (FP); P10636; K18 P301L tau heparin fibrillization, Alexa594 FP, 6 h; Potency, µM (highest dose often 57.7 µM), for the others: at the top dose activity, negative = inhibition, actives largely listed as inhibitors; hit rate 0.39% among 280,000; AID 1468; also: nearly all actives have a fitted effect of over 55% in size
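Steps: dispense K18 P301L tau (15 uM plus 0.24 uM Alexa 594 tracer, final) in pH 7 sodium acetate; add compound; add heparin (20 uM final); incubate 6 hr, 37 C; add ThT (30 uM final); after 1 hr ambient, read FP.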
TexasRed fluor: counter-screen for TRb-SRC2 inhibitors: fluorescence interference; TRb/SRC2 Texas Red total fluorescence interference; Potency, µM (titrated, usually from 106 µM), for inactives: at the top dose fluorescence change, negative = quenching; hit rate 0.29% among 280,000; AID 1479; active = well fitted curve in either direction with a large enough effect; inconclusive = small, poorly fitted or top-dose-only effect
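Human TRb ligand-binding domain at 0.6 uM with 20 nM Texas Red SRC2 peptide in Tris buffer containing 1 uM T3 and 5% DMSO, incubated with compound 5 h at ambient temperature. Total fluorescence (555/632 nm) calculated as parallel + 2 × perpendicular.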
Tau fluor counter: counter-screen for tau fibril formation inhibitors. tau K18 P301L Alexa594 fluorescence, heparin fibrillization. Potency, µM (series often up to 57.7 µM), without a hit: at the top dose activity change, negative = decrease. hit rate 0.93% among 280,000; also: nearly all actives have a fitted effect of over 55% in size
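Human tau K18 P301L (15 uM unlabeled, 0.24 uM Alexa 594-labeled) in 100 mM sodium acetate pH 7 with 20 uM heparin, 6 hr at 37 C. ThT 30 uM added, 1 hr ambient; Alexa 594 FP and total fluorescence read at 555/632 nm.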
Active calls of the source: *; ? = inconclusive; . = no result given; [ ] = remark or other dose. Unless noted, calls follow the shape of the dose curve; as a rule, active = well fitted curve in the direction sought with a large enough effect; inconclusive = small, poorly fitted or top-dose-only effect, or another doubt; inactive = no such curve, though single readings can be large; an effect the other way counts as inactive or inconclusive. Unless noted, % is scaled to controls: 0 for no effect and ±100 for the full control effect; potency is read from the fitted curve at half-maximal effect.

SMILES | TRb-SRC2 inh | Tau ThT inhib | Tau FP inhib | TexasRed fluor | Tau fluor counter
CC(=O)N1CCc2c(sc3c2c(=O)n(Cc2ccccc2)c(=O)n3CC(=O)Nc2ccc(C)c(F)c2)C1 | 2.3% | ? | 28.2µM* | -12.5% | ?
Cc1[nH]n(-c2ncc(-c3ccccc3)s2)c(=O)c1C(c1ccc(Br)cc1)C(C#N)C#N (stereo unspecified) | -9.4% | 8.91µM* | 35.5µM* | -0.7% | ?
COc1ccc(CC(=O)NCC(c2ccc(N(C)C)cc2)N2CCOCC2)cc1OC (stereo unspecified) | 1.9% | ? | -2.0% | -1.7% | -18.3%
CC/C=C/CCCCCCCCCCOC(C)=O | -1.2%[201 µM] | . | . | -0.1%[201 µM] | .
CCNc1nc(NCC)nc(N/N=C/c2ccc([N+](=O)[O-])o2)n1 | 3.2% | ? | 6.8% | -5.2% | -7.6%
CC(=O)Nc1ccc(S(=O)(=O)NC2=C(N3CCN(c4ccc(F)cc4)CC3)C(=O)c3ccccc3C2=O)cc1 | -20.7% | 5.62µM* | ? | -4.9% | 12.6µM*[quencher]
O=C(Nc1ccc(Oc2ccc3c(c2)C(=O)N(c2ccc(O)cc2)C3=O)cc1)c1cccs1 | 3.0% | 1.1% | 14.1µM* | -2.8% | 2.0%
CCOC(=O)/C=C1/N(C)c2ccccc2C1(C)C | -4.2% | . | 3.7% | 0.2% | 15.2%
CC(=C1C(=O)c2ccccc2C1=O)N1CCN(Cc2ccccc2)CC1 | -1.9% | ? | -5.8% | -2.1% | -25.7%
CCCN=Cc1sc2ccc(OCC)cc2c1O | -5.5% | ? | -7.1% | 0.4% | -18.6%
O=C(Nc1cccc(S(=O)(=O)N2CCCCC2)c1)c1ccc2ncsc2c1 | -6.5% | . | ? | -0.7% | 20µM*[quencher]
COC(=O)N1CCN(/[N+]([O-])=N/Oc2ccc([N+](=O)[O-])cc2[N+](=O)[O-])CC1 | 0.1% | . | . | -3.8% | .
COc1ccc(Cl)cc1NC(=O)c1c(NCc2sccc2C)sc2c1CCCC2 | 3.6% | 3.98µM* | ? | -1.7% | ?
Cc1ccc(Nc2sc(C(=O)c3ccccc3)c(N)c2S(=O)(=O)c2ccccc2)cc1Cl | -2.4% | 2.0% | ? | -1.2% | -13.3%
COc1ccc(NC(=O)c2c(NCc3ccc(C)o3)sc3c2CCC(C)C3)c(OC)c1 (stereo unspecified) | -1.5% | ? | -8.6% | -6.2% | ?
CC(=O)c1ccc(-c2ccc(/C=C(/Sc3n[nH]c(C)n3)C(=O)O)o2)cc1 | -7.0% | 1µM* | -5.1% | -10.8% | ?
CCOC(=O)c1c(C)[nH]c(N=Nc2ccccc2Cl)c1C | 7.5% | 5.01µM* | 1.8% | -4.1% | ?
O=C1C(=O)c2ccc(-c3ccccc3)cc2-c2ccccc21 | ? | 1.26µM* | ? | -1.7% | -17.7%
CC(=O)Nc1ccc(S(=O)(=O)N2CCN(c3nc(NC4CCCC4)c4ccccc4n3)CC2)cc1 | -10.3% | -16.6% | 22.4µM* | -1.6% | 14.1µM*[quencher]
O=C(COc1ccc(F)cc1)Nc1ccc(Cl)c(-c2nc3ccccc3[nH]2)c1 | 4.9% | -2.0% | 28.2µM* | 7.6% | ?
Cc1ccc(C)c(N2CCN(CCCNC(=O)C3COc4ccccc4C3)CC2)c1 (stereo unspecified) | 10.6% | -2.5% | 4.3% | -4.1% | 0.0%
CC(C)(C)C(=O)NCC(c1ccc2c(c1)OCO2)N1CCOCC1 (stereo unspecified) | -1.4% | 7.9% | 0.3% | -0.7% | 3.5%
Cc1ccc(NS(=O)(=O)c2ccc3nc(-c4ccccc4)[nH]c3c2)cc1Cl | 5.1% | ? | 10µM* | -0.6% | ?
NNc1nc2ccccc2nc1C(F)(F)F | -3.7% | ? | -4.1% | -2.5% | -23.4%
CN(C)c1nc(NC2CCC(NC(=O)c3ccc(F)c(F)c3)CC2)nc2ccccc12 (stereo unspecified) | 1.3% | . | . | 0.3% | .
SMILES | TRb-SRC2 inh | Tau ThT inhib | Tau FP inhib | TexasRed fluor | Tau fluor counter
COc1cc(OC)c(NS(=O)(=O)c2c(C)nc3sc(C)cn3c2=O)cc1Cl | 3.6% | -1.3% | -9.7% | -3.0% | -14.2%
COC(=O)[C@H](Cc1ccccc1)NC(=O)O[C@@H]1C(=O)c2ccc(OC)cc2O[C@H]1c1ccc2c(c1)OCO2 | 2.7% | 1.3% | -4.3% | -1.7% | -7.0%
CC(=O)C(C(C)=O)C1(O)C(=O)c2ccccc2C1=O | ? | 2.82µM* | ? | -1.1% | -10.1%
COc1ccccc1NS(=O)(=O)c1cccc(NC(=O)Nc2ccccc2)c1 | -13.3% | 15.4% | ? | 1.1% | ?
Cc1cc(F)ccc1NC(=O)C1CCCN(S(=O)(=O)c2ccc3c(c2)CCCC(=O)N3)C1 (stereo unspecified) | 0.7% | -4.4% | -8.3% | -6.9% | -15.1%
O=C(Cn1ccn(-c2ccc(F)cc2)c(=O)c1=O)NCCc1ccccc1 | -1.1% | 9.8% | ? | ? | 16.2%
Oc1ccc(-c2nc3ccccc3s2)c(O)c1 | 8.2% | 7.4% | -12.8% | -0.5% | ?
Cc1ccc(S(=O)(=O)NC2=C(N3CCN(c4ccccc4F)CC3)C(=O)c3ccccc3C2=O)cc1 | -7.2% | 15.8µM* | 4.2% | -1.8% | ?
CC(C)NC(=O)c1cnc2sc(N3CCCCCC3)nn2c1=O | 2.7% | 1.6% | -1.2% | 2.3% | 1.6%
O=C(/N=C1\NC(=O)C(F)(C(F)(F)F)S1)NC1CCCCC1 (stereo unspecified) | -20.7% | 25.1µM* | ? | -1.6% | -15.6%
O=C1C(Cl)=C(N2CCCCC2)C(=O)C(Cl)=C1c1cnc(N2CCCCC2)s1 | -13.4% | 15.8µM* | 22.4µM* | -16.4% | ?
CC(=O)c1ccc(NC(=S)NCCc2ccc(S(N)(=O)=O)cc2)cc1 | -2.5% | ? | 8.4% | -1.8% | -11.0%
Cc1cc(Nc2cccc(Cl)c2)nc2ccc(NC(=O)c3cncc(Br)c3)cc12 | 5.0% | ? | -11.2% | -7.1% | 6.31µM*[quencher]
N#CC1=C2SCN(C3CCCCC3)CN2C(=O)CC1c1ccc(F)cc1 (stereo unspecified) | -5.9% | 28.2µM* | ? | 0.1% | -10.9%
Cc1cccc(NC(=O)C2CCCN2S(=O)(=O)c2ccc3nc(-c4ccccc4)[nH]c3c2)c1 (stereo unspecified) | -5.8% | 1.3% | ? | -2.1% | 20µM*[quencher]
COc1cccc(CNC(=O)c2c(C)oc3nc(C)nc(N4CCOCC4)c23)c1 | -8.9% | 10.5% | -8.2% | 1.5% | 11.8%
CCOC(=O)c1c(C)[nH]c(N=Nc2ccccc2)c1C | 8.5% | 7.94µM* | ? | -1.6% | ?
COc1ccc(C2CC(=O)N3C(=C2C#N)SCC3(O)c2ccccc2)cc1 (stereo unspecified) | 8.3% | -9.7% | 6.7% | 2.0% | -20.6%
COc1ccc(OCC(O)Cn2c(NCCO)nc3c2c(=O)n(C)c(=O)n3C)cc1 (stereo unspecified) | 10.8% | 2.2% | 2.4% | -2.9% | 3.8%
CCn1c(Cl)c(C=O)s/c1=N\S(=O)(=O)c1ccccc1 | -2.2% | 8.91µM* | 7.08µM* | 0.6% | -26.7%
CC(C)(C)c1cc(C(c2cccnc2)N2CCN(CCO)CC2)cc(C(C)(C)C)c1O (stereo unspecified) | -5.1% | 20µM* | ? | 4.2% | -22.3%

Screening data (PubChem)
